Data: PubChem BioAssay AID1159580 (chemical genetic matrix, 2015)
Where “and” joins values, the source holds several entries; their conditions need not be identical. Equal entries are not always repeated. About 2,000 (36%) of roughly 5,500 compounds were called active. Roughly 18% stayed inconclusive and do not appear here. No stated cut-off is given here; in the data, active means normalized growth mostly below about 0.91 (no sharp cut-off); inconclusive means no clear call, values can overlap the other calls; inactive means mostly above about 0.92. This is one part of the list.

Test: chemical genetic growth profiling, strain panel (AID 1159580);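 further: tested at 20 µM; growth read once vehicle control cultures reached saturation at 30 °C; 1 = growth at the plate median or of vehicle wells; lower values mean less growth of the strain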
Settings: S. cerevisiae deletion strains, growth OD

Measured: normalized growth

CC(C)/C(O)=C1/C(=O)O[C@@H](c2ccoc2)[C@]2(C)C(O)[C@@H](O)[C@@]34OC5(C)OC67CC(C)(C(O)[C@]6(O)[C@@H](O)[C@]3(O5)C12)[C@H](CC(=O)O)[C@]74C (stereo partly drawn)
inactive: locus YAL021C, strain ccr4, active compounds read low 0.945 | locus YAL026C, strain drs2, active compounds read low 1.01 | locus YAL030W, strain snc1, active compounds read low 0.979 | locus YBL061C, strain skt5, active compounds read low 1.01 | locus YBR009C, strain hhf1, active compounds read low 0.993 | locus YBR021W, strain FUR4, active compounds read low 0.991 | locus YBR023C, strain chs3, active compounds read low 0.992 | locus YBR171W, strain sec66, active compounds read low 1.01 | locus YBR229C, strain ROT2, active compounds read low 1 | locus YBR231C, strain swc5, active compounds read low 1.03 | locus YBR279W, strain paf1, active compounds read low 0.997 | locus YCL011C, strain gbp2, active compounds read low 0.975 | locus YCL016C, strain dcc1, active compounds read low 0.982 | locus YCL029C, strain bik1, active compounds read low 0.997 | locus YCL061C, strain MRC1, active compounds read low 0.998 | locus YCL069W, strain vba3, active compounds read low 0.981 | locus YCR088W, strain abp1, active compounds read low 0.994 | locus YDL005C, strain med2, active compounds read low 0.985 | locus YDL035C, strain GPR1, active compounds read low 0.993 | locus YDL040C, strain nat1, active compounds read low 0.995 | locus YDL074C, strain BRE1, active compounds read low 1 | locus YDL101C, strain DUN1, active compounds read low 1.01 | locus YDL185W, strain tfp1, active compounds read low 1.02 | locus YDL192W, strain arf1, active compounds read low 1.01 | locus YDR001C, strain nth1, active compounds read low 0.974 | locus YDR069C, strain doa4, active compounds read low 1.02 | locus YDR101C, strain arx1, active compounds read low 0.986 | locus YDR137W, strain rgp1, active compounds read low 0.992 | locus YDR150W, strain NUM1, active compounds read low 0.965 | locus YDR159W, strain sac3, active compounds read low 1.06 | locus YDR162C, strain NBP2, active compounds read low 1.01 | locus YDR195W, strain ref2 0.974 | locus YDR297W, strain sur2, active compounds read low 1.01 | locus YDR318W, strain mcm21, active compounds read low 1.01 | locus YDR334W, strain swr1, active compounds read low 0.988 | locus YDR335W, strain msn5, active compounds read low 0.987 | locus YDR388W, active compounds read low 1 | locus YDR392W, strain spt3, active compounds read low 0.933 | locus YDR502C, strain sam2, active compounds read low 1.01 | locus YEL003W, strain gim4, active compounds read low 1.01 | locus YEL037C, strain rad23, active compounds read low 0.99 | locus YEL061C, strain CIN8 (second series), active compounds read low 0.985 | locus YER015W, strain faa2, active compounds read low 1.01 | locus YER016W, strain bim1, active compounds read low 0.998 | locus YER110C, active compounds read low 1.01 | locus YER111C, strain swi4, active compounds read low 0.981 | locus YER155C, strain BEM2 (second series), active compounds read low 1.04 | locus YER155C, strain BEM2, active compounds read low 1 | locus YER167W, strain BCK2, active compounds read low 0.996 | locus YFR010W, strain ubp6, active compounds read low 1.01 | locus YGL078C, strain dbp3, active compounds read low 1.02 | locus YGL086W, strain mad1, active compounds read low 1 | locus YGL167C, strain pmr1, active compounds read low 0.993 | locus YGL173C, strain kem1, active compounds read low 1.02 | locus YGL227W, strain vid30, active compounds read low 0.993 | locus YGL240W, strain doc1, active compounds read low 1.02 | locus YGL248W, strain PDE1, active compounds read low 0.997 | locus YGL253W, strain hxk2, active compounds read low 1.01 | locus YGR135W, strain pre9, active compounds read low 1.02 | locus YGR229C, strain SMI1, active compounds read low 0.991 | locus YGR252W, strain gcn5, active compounds read low 0.988 | locus YHR013C, strain ard1, active compounds read low 0.976 | locus YHR027C, strain rpn1, active compounds read low 0.994 | locus YHR030C, strain SLT2, active compounds read low 0.951 | locus YHR079C, strain IRE1 (second series), active compounds read low 1.01 | locus YHR079C, strain IRE1, active compounds read low 0.984 | locus YHR094C, strain hxt1, active compounds read low 1.01 | locus YHR129C, strain ARP1, active compounds read low 0.999 | locus YHR142W, strain chs7, active compounds read low 0.945 | locus YHR200W, strain rpn10, active compounds read low 1.01 | locus YIL066C, strain RNR3, active compounds read low 0.991 | locus YIL073C, strain SPO22, active compounds read low 1.06 | locus YIL125W, strain kgd1, active compounds read low 1 | locus YIR030C, strain dcg1, active compounds read low 1.01 | locus YJL092W, strain hpr5, active compounds read low 0.989 | locus YJL095W, strain BCK1 (second series), active compounds read low 1 | locus YJL095W, strain BCK1, active compounds read low 1.03 and 0.971 | locus YJL115W, strain asf1, active compounds read low 0.977 | locus YJL129C, strain trk1, active compounds read low 0.997 | locus YJL134W, strain LCB3, active compounds read low 0.993 | locus YJL154C, strain vps35, active compounds read low 0.98 | locus YJL164C, strain tpk1, active compounds read low 0.958 | locus YJL166W, strain qcr8, active compounds read low 1 | locus YJL168C, strain set2, active compounds read low 1.01 | locus YJL187C, strain SWE1 (second series), active compounds read low 1.01 | locus YJR066W, strain TOR1, active compounds read low 0.926 | locus YJR075W, strain HOC1, active compounds read low 1 | locus YKL009W, strain mrt4, active compounds read low 1.02 | locus YKL068W, active compounds read low 0.999 | locus YKL085W, strain MDH1 (second series), active compounds read low 1.01 | locus YKL085W, strain MDH1, active compounds read low 1.01 | locus YKL160W, strain elf1, active compounds read low 0.962 | locus YKL190W, strain CNB1, active compounds read low 0.986 | locus YKR001C, strain vps1, active compounds read low 1.01 | locus YKR026C, strain gcn3, active compounds read low 0.994 | locus YKR091W, strain srl3, active compounds read low 0.991 | locus YLL001W, strain dnm1, active compounds read low 0.973 | locus YLL026W, active compounds read low 0.992 | locus YLL041C, strain sdh2, active compounds read low 0.985 | locus YLR027C, strain aat2, active compounds read low 0.999 | locus YLR039C, strain RIC1, active compounds read low 1.06 | locus YLR058C, strain SHM2, active compounds read low 1.01 | locus YLR102C, strain apc9, active compounds read low 0.998 | locus YLR113W, strain HOG1, active compounds read low 0.997 | locus YLR221C, strain rsa3, active compounds read low 1.05 | locus YLR258W, strain gsy2, active compounds read low 0.998 | locus YLR262C, strain YPT6 (second series), active compounds read low 0.979 | locus YLR262C, strain YPT6, active compounds read low 1.1 | locus YLR268W, strain sec22, active compounds read low 0.999 | locus YLR320W, strain mms22, active compounds read low 1.04 | locus YLR330W, strain CHS5, active compounds read low 1 | locus YLR342W, strain FKS1 (second series), active compounds read low 0.985 | locus YLR342W, strain FKS1, active compounds read low 0.995 | locus YLR357W, strain rsc2, active compounds read low 1.01 | locus YLR370C, strain arc18, active compounds read low 0.977 | locus YLR371W, strain rom2, active compounds read low 1.01 | locus YLR384C, strain iki3, active compounds read low 0.997 | locus YLR418C, strain cdc73, active compounds read low 1.03 | locus YML016C, strain PPZ1, active compounds read low 1.01 | locus YML032C, strain rad52, active compounds read low 1.01 | locus YML120C, strain ndi1, active compounds read low 0.973 | locus YML124C, strain tub3, active compounds read low 1.02 | locus YMR058W, strain fet3, active compounds read low 1 | locus YMR078C, strain ctf18, active compounds read low 1.02 | locus YMR125W, strain sto1, active compounds read low 0.951 | locus YMR129W, active compounds read low 0.989 | locus YMR205C, strain PFK2, active compounds read low 0.978 | locus YMR223W, strain ubp8, active compounds read low 1.01 | locus YMR231W, strain pep5, active compounds read low 1 | locus YMR263W, strain SAP30, active compounds read low 1.01 | locus YMR307W, strain GAS1, active compounds read low 0.982 | locus YNL067W, strain RPL9B, active compounds read low 1.03 | locus YNL071W, strain lat1, active compounds read low 0.987 | locus YNL128W, strain TEP1, active compounds read low 1 | locus YNL183C, strain NPR1, active compounds read low 0.939 | locus YNL209W, strain ssb2, active compounds read low 0.988 | locus YNL233W, strain BNI4, active compounds read low 0.981 | locus YNL248C, strain rpa49, active compounds read low 1.03 | locus YNL250W, strain rad50, active compounds read low 1.01 | locus YNL271C, strain bni1, active compounds read low 1.01 | locus YNL298W, strain CLA4, active compounds read low 1.01 | locus YNL307C, strain MCK1, active compounds read low 1 | locus YNL322C, strain KRE1 (second series), active compounds read low 1.02 | locus YNR049C, strain mso1, active compounds read low 0.974 | locus YNR052C, strain pop2, active compounds read low 1.02 | locus YOL012C, strain htz1 0.728 | locus YOL147C, strain pex11, active compounds read low 1.01 | locus YOR001W, strain rrp6, active compounds read low 1.04 | locus YOR061W, strain CKA2, active compounds read low 1 | locus YOR069W, strain VPS5, active compounds read low 0.998 | locus YOR070C, strain gyp1, active compounds read low 0.996 | locus YOR080W, strain dia2, active compounds read low 1 | locus YOR083W, strain WHI5, active compounds read low 0.954 | locus YOR106W, strain vam3, active compounds read low 0.938 | locus YOR136W, strain idh2, active compounds read low 1.02 | locus YOR144C, strain elg1, active compounds read low 1.01 | locus YOR184W, strain ser1, active compounds read low 1 | locus YOR231W, strain MKK1, active compounds read low 0.991 | locus YOR265W, strain rbl2, active compounds read low 0.989 | locus YOR270C, strain vph1, active compounds read low 0.966 | locus YOR290C, strain snf2, active compounds read low 0.907 | locus YOR316C, strain cot1, active compounds read low 1.01 | locus YPL051W, strain arl3, active compounds read low 1.01 | locus YPL055C, strain LGE1, active compounds read low 0.993 | locus YPL078C, strain atp4, active compounds read low 0.953 | locus YPL106C, strain sse1, active compounds read low 0.976 | locus YPL240C, strain hsp82, active compounds read low 1 | locus YPL256C, strain CLN2, active compounds read low 0.946 | locus YPR119W, strain clb2, active compounds read low 1.01 | locus YPR141C, strain kar3, active compounds read low 1.02 | locus YPR163C, strain tif3, active compounds read low 1.01 | locus YPR167C, strain met16, active compounds read low 1.01 | strain wtn01, active compounds read low 1
